Reference: the supplement of paper PMC8975748
Structures can show the parent of a compound that is named as a salt.

What follows are compounds tested on Saccharomyces cerevisiae BY4741 SeMeCo community (assay: z-score of subpopulation abundance vs DMSO median, subpopulation auxotrophic for LU; higher = larger share of this subpopulation than in DMSO controls). Details: 10 µM; 24 h; SM minimal medium; subpopulation (auxotrophy): LU.
Experimental: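 Fluorescent four-plasmid SeMeCo (self-establishing metabolically cooperating S. cerevisiae BY4741 community; plasmids pH-mRuby2, pL-mWasabi, pU-eCFP, pM-TagRFP657) was grown 24 h in minimal SM medium with each Selleck FDA-approved drug at 10 µM in 384-well plates. Cells were fixed and imaged by high-content confocal microscopy. For each auxotrophic subpopulation (and the prototroph), a z-score gives the deviation from the DMSO vehicle-control population median.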

Row | Compound | z-score of subpopulation abundance
1 | Cc1onc(-c2ccccc2)c1C(=O)N[C@@H]1C(=O)N2[C@@H]1SC(C)(C)[C@@H]2C(=O)O [Oxacillin sodium monohydrate] | 0.83
2 | C[C@@H](CN1CC(=O)NC(=O)C1)N1CC(=O)NC(=O)C1 [Dexrazoxane HCl (ICRF-187, ADR-529)] | -0.36
3 | Cc1c(Nc2ncccc2C(=O)O)cccc1C(F)(F)F [Flunixin Meglumin] | -0.33
4 | O=C1CC2(CCCC2)CC(=O)N1CCCCN1CCN(c2ncccn2)CC1 [Buspirone HCl] | 1.78
5 | COc1ccc(NS(=O)(=O)c2ccc(N)cc2)nn1 [Sulfamethoxypyridazine] | -0.73
6 | Fc1ccc([C@@H]2CCNC[C@H]2COc2ccc3c(c2)OCO3)cc1 [Paroxetine mesylate] | 0.46
7 | Fc1ccc(C(c2ccc(F)cc2)N2CCN(C/C=C/c3ccccc3)CC2)cc1 [Flunarizine 2HCl] | 0.52
8 | C=C1CCC2C(C)(CO)C(O)CCC2(C)C1CC=C1C=COC1=O (stereo not given) [Dehydroandrographolide] | 1.6
9 | Nc1nc2ccc(OC(F)(F)F)cc2s1 [Riluzole] | 0.41
10 | O=C(O)Cc1ccccc1Nc1c(Cl)cccc1Cl [Diclofenac Sodium] | -0.84
11 | NCCNc1ccc(NCCN)c2c1C(=O)c1ccncc1C2=O [Pixantrone Maleate] | 2.14
12 | CO/N=C(\C(=O)N[C@@H]1C(=O)N2C(C(=O)O)=C(CSc3nnnn3C)CS[C@H]12)c1csc(N)n1 [Cefmenoxime hydrochloride] | 0.37
13 | COC(=O)C1=C(C)NC(C)=C(C(=O)OC(C)C)C1c1cccc2nonc12 (stereo not given) [Isradipine] | 0.62
14 | CCn1cc(C(=O)O)c(=O)c2cc(F)c(N3CCNCC3)nc21 [Enoxacin] | 0.6
15 | C[C@@H](O)[C@H]1C(=O)N2C(C(=O)OCOC(=O)C(C)(C)C)=C(SC3CN(C4=NCCS4)C3)[C@H](C)[C@H]12 [Tebipenem Pivoxil] | -0.6
16 | CC[C@@H]1/C=C(\C)C[C@H](C)C[C@H](OC)[C@H]2O[C@@](O)(C(=O)C(=O)N3CCCC[C@H]3C(=O)O[C@H](/C(C)=C/[C@@H]3CC[C@@H](O)[C@H](OC)C3)[C@H](C)[C@@H](O)CC1=O)[C@H](C)C[C@@H]2OC [Ascomycin (FK520)] | -0.23
17 | O=c1[nH]c2ccccc2n1CCN1CCN(c2cccc(C(F)(F)F)c2)CC1 [Flibanserin] | -0.2
18 | C[C@H]1COc2c(C3(N)CC3)c(F)cc3c(=O)c(C(=O)O)cn1c23 [Pazufloxacin mesylate] | 0.86
19 | Cc1cc(C)nc(O)n1.O=C(Nc1ccc([N+](=O)[O-])cc1)Nc1ccc([N+](=O)[O-])cc1 [Nicarbazin] | 0.22
20 | CCN1CC(CCN2CCOCC2)C(c2ccccc2)(c2ccccc2)C1=O (stereo not given) [Doxapram HCl] | -1.17

Row | Compound | z-score of subpopulation abundance
21 | C=CC1=C(C(=O)O)N2C(=O)[C@@H](NC(=O)/C(=N\OCC(=O)O)c3csc(N)n3)[C@H]2SC1 [Cefixime] | -0.02
22 | CO/N=C(\C(=O)N[C@@H]1C(=O)N2C(C(=O)[O-])=C(C[n+]3cccc4c3CCC4)CS[C@H]12)c1csc(N)n1 [Cefpirome sulfate] | -0.12
23 | Nc1nc(/C(=C/CC(=O)O)C(=O)N[C@@H]2C(=O)N3C(C(=O)O)=CCS[C@H]23)cs1 [Ceftibuten dihydrate] | -0.12
24 | COc1ccccc1OCC(O)CN1CCN(CC(=O)Nc2c(C)cccc2C)CC1 (stereo not given) [Ranolazine] | -0.55
25 | COc1ccc(CN2CCN(C(c3ccc(F)cc3)c3ccc(F)cc3)CC2)c(OC)c1OC [Lomerizine 2HCl] | -0.08
26 | Nc1c(CC(=O)O)cccc1C(=O)c1ccccc1 [Amfenac Sodium Monohydrate] | -0.63
27 | CC(=O)N1CCN(c2ccc(OCC3COC(Cn4ccnc4)(c4ccc(Cl)cc4Cl)O3)cc2)CC1 (stereo not given) [Ketoconazole] | -0.4
28 | CCCCOc1cc(C(=O)NCCN(CC)CC)c2ccccc2n1 [Dibucaine HCl] | -0.21
29 | CN1CCCN=C1/C=C/c1cccs1 [Pyrantel Pamoate] | -0.11
30 | COc1cc2c(cc1OC)[C@@H]1Cc3ccc(OC)c(OC)c3CN1CC2 [Rotundine] | 0.16
31 | CN1C(C(=O)Nc2ccccn2)=C(O)c2ccccc2S1(=O)=O [Piroxicam] | -0.71
32 | CCCc1nn(C)c2c(=O)[nH]c(-c3cc(S(=O)(=O)N4CCN(C)CC4)ccc3OCC)nc12 [Sildenafil Mesylate] | 0.91
33 | N=C(N)NC(=N)N1CCOCC1 [Moroxydine HCl] | 0.31
34 | C[C@]12CC[C@@H]3c4ccc(O)cc4C[C@@H](CCCCCCCCC[S+]([O-])CCCC(F)(F)C(F)(F)F)[C@H]3[C@@H]1CC[C@@H]2O (stereo not given in full) [Fulvestrant] | 0.81
35 | CO/N=C(\C(=O)N[C@@H]1C(=O)N2C(C(=O)O)=C(COC(C)=O)CS[C@H]12)c1csc(N)n1 [Cefotaxime sodium] | 0.37
36 | Oc1ccc(C2CNCCc3c2cc(O)c(O)c3Cl)cc1 (stereo not given) [Fenoldopam mesylate] | -1.75
37 | CCOc1cc(NC(C)=O)ccc1C(=O)OC [Ethopabate] | 1.2
38 | OCc1ccc(Cl)cc1Cl [2,4-dichlorobenzyl alcohol] | 1.19
39 | CCn1cc(C(=O)O)c(=O)c2cnc(N3CCNCC3)nc21 [Pipemidic acid] | 0.45
40 | CN(Cc1cnc2nc(N)nc(N)c2n1)c1ccc(C(=O)N[C@@H](CCC(=O)O)C(=O)O)cc1 [Methotrexate] | -1.77
